Laboratory results published in PubChem BioAssay AID623865 (Southern Research Specialized Biocontainment Screening …, 2012).

Assay: antiviral activity against WNV-induced cytopathicity – cell-based, secondary screen, flavivirus guanylyltransferase probe project (AID 623865)
Details: West Nile virus CPE inhibition assay; series mostly up to 50 µM; CPE inhibition: at the top concentration; call rule not given here

CPE inhibition, inactive:
O=[N+]([O-])c1cccc(S(=O)(=O)Nc2cc(Sc3nc4ccccc4s3)c(O)c3ccccc23)c1 1.19%, Cn1c(=O)c2[nH]c(-c3ccccc3)c(O)c2n(C)c1=O 2.6%, Cc1cc(C)c(S(=O)(=O)Nc2cc(SCC(=O)O)c(O)c3ccccc23)c(C)c1 1.97%, O=S(=O)(Nc1cc(Sc2ccccc2)c(O)c2ccccc12)c1ccc(F)cc1 1.58%, O=S(=O)(Nc1cc(SCc2ccccc2)c(O)c2ccccc12)c1ccc(Cl)cc1 1.23%, O=C(O)CSc1cc(NS(=O)(=O)c2cccc3cccnc23)c2ccccc2c1O 3.3%, O=C(O)CSc1cc(NS(=O)(=O)c2ccc(Cl)cc2)c2ccccc2c1O 1.89%, O=S(=O)(Nc1cc(Cl)c(O)c2ccccc12)c1ccc(F)cc1 1.6%, COc1ccc(OC)c(S(=O)(=O)Nc2cc(SCC(=O)O)c(O)c3ccccc23)c1 4.21%, O=C(O)CSc1cc(NS(=O)(=O)c2ccc(Br)cc2)c2ccccc2c1O 1.32%, O=[N+]([O-])c1cccc(S(=O)(=O)Nc2cc(SCc3ccccc3)c(O)c3ccccc23)c1 2.16%, Cc1ccc(S(=O)(=O)Nc2cc(SCC(=O)O)c(O)c3ccccc23)cc1 3.27%, O=S(=O)(Nc1cc(Sc2ncn[nH]2)c(O)c2ccccc12)c1ccc(F)cc1 0.42%, Cn1c(=O)c2[nH]c(-c3ccc(Cl)cc3)c(O)c2n(C)c1=O 2.76%, Cc1ccc(S(=O)(=O)Nc2cc(Sc3nc(C)cc(C)n3)c(O)c3ccccc23)cc1 0.88%, O=C(O)CSc1cc(NS(=O)(=O)c2cccc([N+](=O)[O-])c2)c2ccccc2c1O 1.51%, O=C(O)CSc1cc(NS(=O)(=O)c2ccc(F)cc2)c2ccccc2c1O 6.24%, Cc1cc(F)ccc1S(=O)(=O)Nc1cc(SCC(=O)O)c(O)c2ccccc12 5.52%
